NR3A LBD binder = modulators (binders) of human NR3A ligand-binding domain; Tm shift relative to glycine control, % at 25 µM; NR3A LBD differential scanning fluorimetry, Tm shift; 0% = protein alone, 100% = glycine-bound protein; 340,000 compounds, 2.5% hits; AID 1259313;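 active = melting temperature shift of at least 10% of the positive control shift, at one fixed dose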
FAS-TE inh = blocks the thioesterase domain of human fatty acid synthase; P49327; recombinant FAS-TE, OMFH fluorogenic substrate, fluorescence endpoint; inhibition, % at 15 µM; 360,000 compounds, 0.67% hits;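 active = compounds whose normalised, plate-corrected inhibition of enzyme fluorescence in the single-dose primary screen is 50% or more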;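 note: 0% = DMSO with enzyme and 100% = substrate without enzyme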
Target sequence (P49327 whole entry, looked up, the tested form may be a part): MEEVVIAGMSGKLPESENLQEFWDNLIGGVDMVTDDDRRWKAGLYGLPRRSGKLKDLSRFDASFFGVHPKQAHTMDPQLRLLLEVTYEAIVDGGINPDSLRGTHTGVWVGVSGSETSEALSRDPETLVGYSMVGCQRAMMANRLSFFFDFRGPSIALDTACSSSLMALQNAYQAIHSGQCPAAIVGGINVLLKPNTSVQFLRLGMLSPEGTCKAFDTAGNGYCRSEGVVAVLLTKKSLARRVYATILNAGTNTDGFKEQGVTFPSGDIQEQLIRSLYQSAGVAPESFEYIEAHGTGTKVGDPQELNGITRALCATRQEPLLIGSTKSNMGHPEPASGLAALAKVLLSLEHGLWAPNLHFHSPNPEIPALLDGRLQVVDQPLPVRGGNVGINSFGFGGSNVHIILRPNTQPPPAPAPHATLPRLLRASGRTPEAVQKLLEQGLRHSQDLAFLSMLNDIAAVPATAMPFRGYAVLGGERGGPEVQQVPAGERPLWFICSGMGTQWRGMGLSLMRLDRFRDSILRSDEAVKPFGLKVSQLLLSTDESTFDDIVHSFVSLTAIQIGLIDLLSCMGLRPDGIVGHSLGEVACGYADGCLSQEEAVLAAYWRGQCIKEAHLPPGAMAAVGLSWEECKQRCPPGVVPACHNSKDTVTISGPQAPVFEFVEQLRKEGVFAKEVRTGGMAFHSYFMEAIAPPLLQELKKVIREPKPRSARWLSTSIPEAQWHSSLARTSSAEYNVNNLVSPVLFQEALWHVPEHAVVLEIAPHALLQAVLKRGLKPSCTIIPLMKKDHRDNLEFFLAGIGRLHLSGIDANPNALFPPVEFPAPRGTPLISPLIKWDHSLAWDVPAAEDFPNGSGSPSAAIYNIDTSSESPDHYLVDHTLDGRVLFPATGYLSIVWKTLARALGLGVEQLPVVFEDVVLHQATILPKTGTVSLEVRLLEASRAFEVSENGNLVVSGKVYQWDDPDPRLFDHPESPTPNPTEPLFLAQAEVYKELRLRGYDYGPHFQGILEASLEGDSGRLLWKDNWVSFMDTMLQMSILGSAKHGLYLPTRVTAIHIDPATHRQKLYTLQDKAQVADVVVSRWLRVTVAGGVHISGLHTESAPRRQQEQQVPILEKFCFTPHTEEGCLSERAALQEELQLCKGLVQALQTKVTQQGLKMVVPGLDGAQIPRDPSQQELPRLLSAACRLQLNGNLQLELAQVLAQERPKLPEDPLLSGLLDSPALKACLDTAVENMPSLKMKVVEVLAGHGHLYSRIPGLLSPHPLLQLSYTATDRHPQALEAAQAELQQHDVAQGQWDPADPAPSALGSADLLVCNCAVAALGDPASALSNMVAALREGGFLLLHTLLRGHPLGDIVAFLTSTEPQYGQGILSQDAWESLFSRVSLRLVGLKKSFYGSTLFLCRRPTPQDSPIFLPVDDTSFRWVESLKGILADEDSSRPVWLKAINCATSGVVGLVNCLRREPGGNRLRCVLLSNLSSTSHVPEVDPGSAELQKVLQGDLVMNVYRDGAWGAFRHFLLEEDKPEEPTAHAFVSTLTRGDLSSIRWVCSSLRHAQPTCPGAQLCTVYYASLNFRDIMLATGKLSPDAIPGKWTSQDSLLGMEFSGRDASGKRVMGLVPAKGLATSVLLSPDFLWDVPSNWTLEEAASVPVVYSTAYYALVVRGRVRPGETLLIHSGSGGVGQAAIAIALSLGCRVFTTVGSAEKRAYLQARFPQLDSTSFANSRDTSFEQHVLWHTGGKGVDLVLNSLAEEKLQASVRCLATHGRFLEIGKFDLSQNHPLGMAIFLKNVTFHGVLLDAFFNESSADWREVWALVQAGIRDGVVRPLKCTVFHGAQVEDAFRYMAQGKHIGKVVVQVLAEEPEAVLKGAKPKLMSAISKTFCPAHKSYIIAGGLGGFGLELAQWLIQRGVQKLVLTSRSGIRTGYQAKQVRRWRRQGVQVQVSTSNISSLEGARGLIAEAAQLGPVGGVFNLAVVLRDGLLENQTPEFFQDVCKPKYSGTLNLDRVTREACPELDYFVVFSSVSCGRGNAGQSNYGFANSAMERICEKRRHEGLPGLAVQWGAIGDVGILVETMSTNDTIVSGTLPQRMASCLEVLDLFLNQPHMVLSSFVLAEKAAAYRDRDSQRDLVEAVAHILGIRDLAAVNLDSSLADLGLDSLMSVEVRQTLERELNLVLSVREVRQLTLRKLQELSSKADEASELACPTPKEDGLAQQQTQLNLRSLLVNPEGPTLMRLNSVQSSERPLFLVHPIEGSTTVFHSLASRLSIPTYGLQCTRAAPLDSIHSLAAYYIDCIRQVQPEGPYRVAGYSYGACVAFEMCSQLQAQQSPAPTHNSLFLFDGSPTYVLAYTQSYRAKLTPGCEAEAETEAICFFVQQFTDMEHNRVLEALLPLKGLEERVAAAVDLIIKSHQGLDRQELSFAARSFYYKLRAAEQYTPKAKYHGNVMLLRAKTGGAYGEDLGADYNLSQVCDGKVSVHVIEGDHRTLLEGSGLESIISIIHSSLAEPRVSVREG
NadD block = blocks S. aureus nicotinate mononucleotide adenylyltransferase | 360,000 compounds, 0.78% hits | AID 602399 | purified NadD enzyme, colorimetric absorbance read-out | inhibition, % at 20 µM; in the data active = inhibition above about 26%
rCAG binder = r(CAG) repeat RNA binding; inhibition, % at 3 µM; 370,000 compounds, 1.3% hits; TO-PRO-1 dye displacement fluorescence; AID 651821;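 active = inhibition above the plate cutoff, the mean of all test compounds on that plate plus 3 SD, cut at about 35% in these data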;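 note: 0% = DMSO alone and 100% = 100 µM mitoxantrone as full dye displacement; higher means more dye released from RNA so lower well fluorescence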
NadD inh conf = NadD (S. aureus) inhibition, single concentration confirmation; 2,000 compounds, 13% hits; purified S. aureus NadD, colorimetric enzyme assay; shares compounds with NadD block; inhibition, % at 20 µM; AID 624309; in the data active = inhibition mostly above about 42%, no sharp cut-off; inactive = mostly below about 42%
rCAG bind conf = r(CAG) RNA repeat binding, confirmation; shares compounds with rCAG binder; AID 652065; TO-PRO-1 dye displacement fluorescence; 4,300 compounds, 70% hits; inhibition, % at 3 µM;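 active = inhibition above a per-plate cutoff, the mean inhibition of sample wells plus 3 SD, cut at about 35% in these data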;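 note: loss of TO-PRO-1 fluorescence as compound displaces dye from 1x1 AA loop RNA; 0% = DMSO only wells and 100% = 100 µM mitoxantrone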
dCAG dye counter = disrupts DNA CAG TO-PRO-1 complex, flagging rCAG hits; shares compounds with rCAG binder; 4,300 compounds, 94% hits; AID 652068; d(CAG) DNA oligo TO-PRO-1 dye displacement, fluorescence; inhibition, % at 3 µM;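 active = inhibition above its plate's cutoff, the mean test-well inhibition plus 3 SD, cut at about 4.8% in these data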;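 note: 0% = DNA dye mix with DMSO and 100% = 100 µM mitoxantrone; hits displace the dye from DNA and so lower well fluorescence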
DNA CAG DR = disrupts DNA CAG TO-PRO-1 complex in dose response; shares compounds with rCAG binder; DNA CAG/GTC duplex TO-PRO-1 dye displacement fluorescence; IC50, µM; 250 compounds, 20% hits; in the data active = IC50 below about 10 µM
The depositor's hits bear a star; i = inactive; . = no result shown; ! = a repeat was not active. Most compounds without a hit are left out; they make up all but 4.3% or so of the library.

SMILES	NR3A LBD binder	FAS-TE inh	NadD block	rCAG binder	NadD inh conf	rCAG bind conf	dCAG dye counter	others
COC(=O)[C@]12C[C@H](CC(=O)NCC34CC5CC(CC(C5)C3)C4)C(=O)N(Cc3ccc4c(c3)OCO4)C1=C[C@H](C(C)C)O[C@@H]2C1CC1	.	.	.	6	.	.	.
O=C1OC(c2cccs2)=N/C1=C\c1ccc(-c2cccc(Cl)c2)o1	0	-38	46*	49*	8	40*	12*	DNA CAG DR=>30
Cc1ccc(-c2cc(C(=O)Nc3ccc(S(=O)(=O)Nc4onc(C)c4C)cc3)c3ccccc3n2)cc1	3	6	31*	87*	66*	86*	61*
O=C(/C(=N\Nc1ccc([N+](=O)[O-])cc1)Sc1nnnn1-c1ccccc1)c1ccccc1	-11	41	20	34	.	.	.
COC(=O)C1CN(Cc2ccc(C)cc2)CCS(=O)(=O)N1Cc1cn(Cc2ccc(C)cc2)nn1 (configuration not stated)	.	.	.	2	.	.	.
N#CC1=C(N)NC(SCC(=O)c2ccc(Cl)cc2)=C(C#N)C12CCCC2	6	10	33*	14	38	.	.
Nc1c(C(=O)Nc2ccc(Br)cc2)sc2nc(-c3ccco3)ccc12	8	13	51*	51*	10	37*	20*
O=C(O)CC/C(=C\c1cccc(NC(=O)c2ccccc2Cl)c1)c1nc2ccccc2s1	-26	0	30*	61*	38	73*	27*	DNA CAG DR=i
O=C(O)c1ccc(/C=N/NC(=O)c2ccc(CN3c4cccc5cccc(c45)S3(=O)=O)cc2)cc1	-10	18	30*	67*	66*	68*	31*
COC(=O)[C@H](C(C)C)N(CCc1cn(Cc2ccc(C)cc2)nn1)S(=O)(=O)c1ccc(F)cc1Br	.	.	.	6	.	.	.
COc1ccc(C2=NN(C(=O)COC(=O)c3ccc(NC(=O)CC#N)cc3)C(c3ccco3)C2)cc1 (configuration not stated)	3	-1	37*	35*	19	23	18*
Cc1ccc(Cc2cnc(N3C(=N)SC(c4ccccc4)C3=O)s2)cc1 (configuration not stated)	-6	-6	51*	64*	8	69*	23*
Cc1ccc(NS(=O)(=O)c2ccc(Cl)c(C(=O)Nc3ccccc3-c3nc4ccccc4[nH]3)c2)cc1C	34*	44	47*	47*	13	42*	24*
CCOC(=O)C1=C(C)N=c2sc(=Cc3cc(Cl)c(OCC(=O)O)c(Cl)c3)c(=O)n2C1c1cccc(OC)c1 (configuration not stated)	.	40	34*	50*	52*	85*	54*
CCCCOCCCNC(=O)C[C@H]1C[C@@]2(C(=O)OC)C(=C[C@H](C(C)(C)C)O[C@@H]2C)N(Cc2cccc3ccccc23)C1=O	.	.	.	9	.	.	.
N#Cc1cccc(C(c2nnnn2C2CCCC2)N2CCCCCC2)c1 (configuration not stated)	0	12	7	2	.	.	.
CN(CCC#N)C(=O)COC(=O)c1c2c(nc3ccccc13)/C(=C/c1ccco1)CC2	-7	-6	50*	69*	58*	52*	28*
COc1ccc(/C=C2\SC(=S)N(CCC(=O)Nc3cccc(O)c3)C2=O)cc1OC	2	1	2	5	.	.	.
Cc1ccc(S(=O)(=O)/N=C2/NC(=O)/C(=C/c3cccnc3)S2)cc1	-3	2	7	15	.	.	.
COC(=O)c1cc(S(=O)(=O)N2CCN(c3ccccc3Cl)CC2)cn1C	.	.	.	6	.	.	.
COc1ccc(-c2nn(-c3ccccc3)cc2C(=O)NC(=S)NNC(=O)c2ccncc2)cc1	-17	-4	58*	56*	38	55*	20*
COCc1[nH]nc2c1C(c1ccccc1)N(Cc1ccccc1)C2=O (configuration not stated)	.	.	.	1	.	.	.
CCOc1cc(CCNC(=O)c2cc(-c3ccccc3)c(N3CCOCC3)s2)ccc1OC	.	.	.	11	.	.	.
Cc1ccc(Cl)cc1N1CCN(C(=O)c2cc3c(=O)[nH]c4ccccc4c3n2C)CC1	-2	6	32*	4	11	.	.
COc1ccc(/C=N/NC(=O)c2nn(-c3ccccc3)c(=O)c3c(N)scc23)cc1	-4	-7	51*	42*	17	28	18*
SMILES	NR3A LBD binder	FAS-TE inh	NadD block	rCAG binder	NadD inh conf	rCAG bind conf	dCAG dye counter	others
CCCc1nn2c(N)c(/C=C3\C=Nc4ccccc43)c(=O)nc2s1	2	-4	-5	51*!	.	49*	14*
CS(=O)(=O)N1CCN(c2ccccc2NC(=O)c2cc(Br)ccc2Cl)CC1	0	17	-8	3	.	.	.
C/C(=N\Nc1nc(-c2cc(C)ccc2C)cs1)c1cc2c(ccc3ccccc32)oc1=O	4	5	48*	47*	4	45*	23*
Cc1ccc(-c2nnc(SCc3ccc([N+](=O)[O-])cc3)n2-c2ccccc2)cc1	.	.	.	6	.	.	.
COC(=O)[C@]12C[C@H](CC(=O)N3CCC(c4ccccc4)CC3)C(=O)N(Cc3ccco3)C1=C[C@H](C(C)C)O[C@@H]2C1CC1	.	.	.	1	.	.	.
Cn1cnnc1SC/C(O)=C(\C#N)c1nc2ccccc2[nH]1	0	-9	-4	5	.	.	.
O=C(Nc1ccc(S(=O)(=O)Nc2nccs2)cc1)c1cc(-c2ccccc2Cl)nc2ccccc12	1	12	67*	76*	65*	77*	41*
COc1ccccc1-c1cccc2c3c([nH]c12)[C@@H]1C[C@H]2[C@@H](C(=O)N1CC3)[C@H](C)ON2C	.	.	.	5	.	.	.
Cc1ccccc1NC(=O)CSc1nnc(-c2ccco2)c(-c2ccco2)n1	-20	-4	15	.	.	.	.
Cc1ccccc1NC(=O)N(C)[C@H]1C[C@H]2c3[nH]c4c(-c5ccccc5)cccc4c3CCN2C(=O)[C@H]1[C@H](C)O	.	.	.	6	.	.	.
Cc1nn(-c2ccccc2)c2sc(C(=O)NC3CCCc4ccccc43)cc12 (configuration not stated)	.	.	.	10	.	.	.
CCOc1ccc(-c2cc(C(=O)Nc3ccc4c(c3)OCCO4)c3ccccc3n2)cc1	-1	39	33*	9	15	.	.
N#Cc1c(SCC(=O)Nc2nc3ccc(Br)cc3s2)sc2c(O)cc(=O)[nH]c12	18*	8	41*	67*	39	82*	51*

Screening data deposited in PubChem by several laboratories.
